The supplement of paper PMC12350171
Counter-ions that a name gives are not always drawn.

Tests used:
Test in all cases: growth AUC normalised to DMSO control (median) (fraction of control); higher = less growth inhibition, active = hit call of the paper
Conditions in all cases: 20 µM;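 active = normalised median growth AUC below 0.1 of DMSO control; inactive = AUC 0.1 or higher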
P. vulgatus RND KO = test system: P. vulgatus RND KO
In short: (§1)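 In 96-well plates of mGAM seeded at OD578 0.01, strains that had been passaged twice overnight without oxygen were exposed to approved-drug library compounds at 20 μM with 1% DMSO. Hourly OD578 readings were taken for 24 h in an anaerobic incubator. The trapezoidal-rule area under the curve, with curves truncated at entry into stationary phase, was expressed relative to same-plate vehicle wells as the median of three biological replicates.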

P. vulgatus WT = test system: P. vulgatus WT
In short: as §1

[1] = test system: S. enterica typhimurium WT
In short: as §1

[2] = test system: S. enterica typhimurium tolC KO
In short: as §1

Measured: growth AUC normalised to DMSO control
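Note: active when median AUC fell below 0.1.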

COc1c(-c2ccc3cc(NS(C)(=O)=O)ccc3c2)cc(-n2ccc(=O)[nH]c2=O)cc1C(C)(C)C [Dasabuvir]
inactive: P. vulgatus RND KO 0.831 | P. vulgatus WT 0.827 | [1] 1 | [2] 0.94

NC(=O)c1ncn([C@@H]2O[C@H](CO)[C@@H](O)[C@H]2O)c1O [Mizoribine]
inactive: P. vulgatus RND KO 1.04 | P. vulgatus WT 1.01 | [1] 1.01 | [2] 0.996

CCOC(=O)[C@H](CCc1ccccc1)N[C@@H](C)C(=O)N(CC(=O)O)C1Cc2ccccc2C1 [Delapril Hydrochloride]
inactive: P. vulgatus RND KO 1 | P. vulgatus WT 0.999 | [1] 1 | [2] 0.987

NC(=O)c1cn(Cc2c(F)cccc2F)nn1 [Rufinamide]
inactive: P. vulgatus RND KO 0.994 | P. vulgatus WT 0.963 | [1] 1 | [2] 1

CC(C(=O)O)c1ccc(CC2CCCC2=O)cc1 (stereo not given) [Loxoprofen]
inactive: P. vulgatus RND KO 1.01 | P. vulgatus WT 1.01 | [1] 1.01 | [2] 1.01

Cc1onc(-c2ccccc2)c1-c1ccc(S(N)(=O)=O)cc1 [Valdecoxib]
inactive: P. vulgatus RND KO 0.981 | P. vulgatus WT 0.993 | [1] 1 | [2] 0.983

C#CCN[C@@H]1CCc2ccccc21 [Rasagiline]
inactive: P. vulgatus RND KO 0.989 | P. vulgatus WT 0.96 | [1] 1 | [2] 0.982

CC(=O)Nc1ccc(CC(=O)O)cc1 [Actarit]
inactive: P. vulgatus RND KO 0.953 | P. vulgatus WT 1.01 | [1] 1 | [2] 0.991

NS(=O)(=O)c1cc(C(=O)NN2C[C@@H]3[C@H]4CC[C@H](C4)[C@@H]3C2)ccc1Cl [Tripamide]
inactive: P. vulgatus RND KO 1.02 | P. vulgatus WT 1.07 | [1] 0.999 | [2] 0.975

COC(=O)C1=C(C)NC(C)=C(C(=O)OC2CCCN(Cc3ccccc3)C2)C1c1cccc([N+](=O)[O-])c1 (stereo not given) [Benidipine hydrochloride]
inactive: P. vulgatus RND KO 1.01 | P. vulgatus WT 0.968 | [1] 0.993 | [2] 0.961

Cc1nc(=O)c2cc(CN(C)c3ccc(C(=O)N[C@@H](CCC(=O)O)C(=O)O)s3)ccc2[nH]1 [Raltitrexed]
inactive: P. vulgatus RND KO 1.04 | P. vulgatus WT 0.997 | [1] 1 | [2] 0.991

O=C(O)COc1nn(Cc2ccccc2)c2ccccc12 [Bendazac]
inactive: P. vulgatus RND KO 0.998 | P. vulgatus WT 1.02 | [1] 1 | [2] 0.987

CC(COc1ccccc1)NN (stereo not given) [Phenoxypropazine dihydrochloride]
inactive: P. vulgatus RND KO 1.07 | P. vulgatus WT 1.08 | [1] 1.01 | [2] 0.994

Nc1nc2[nH]cnc2c(=S)[nH]1 [Tioguanine]
inactive: P. vulgatus RND KO 1.01 | P. vulgatus WT 1 | [1] 0.907 | [2] 0.876

O=C1c2cccc(O)c2C(=O)c2c(O)cccc21 [Danthron]
inactive: P. vulgatus RND KO 0.689 | P. vulgatus WT 0.525 | [1] 0.991 | [2] 0.369

NC(=O)Cc1cccc(C(=O)c2ccccc2)c1N [Nepafenac]
inactive: P. vulgatus RND KO 1.03 | P. vulgatus WT 1.01 | [1] 0.996 | [2] 1.02

CCOC(=O)[C@H](CCc1ccccc1)N[C@@H](C)C(=O)N1C(=O)N(C)C[C@H]1C(=O)O [Imidapril hydrochloride]
inactive: P. vulgatus RND KO 1.01 | P. vulgatus WT 1 | [1] 1.02 | [2] 1

CN1CC(O)c2cc(N=NC(N)=O)c(O)cc21 (stereo not given) [Carbazochrome]
inactive: P. vulgatus RND KO 0.999 | P. vulgatus WT 1.01 | [1] 0.999 | [2] 0.952

C[C@H](Cc1cc2c(c(C(N)=O)c1)N(CCCO)CC2)NCCOc1ccccc1OCC(F)(F)F [Silodosin]
inactive: P. vulgatus RND KO 1.06 | P. vulgatus WT 1.05 | [1] 1.01 | [2] 0.961

COc1ncnc(NS(=O)(=O)c2ccc(N)cc2)c1OC [Sulfadoxine]
inactive: P. vulgatus RND KO 0.981 | P. vulgatus WT 0.982 | [1] 0.99 | [2] 0.993

COc1ccc2cc1Oc1ccc(cc1)C[C@H]1c3c(cc4c(c3Oc3cc5c(cc3OC)CCN(C)[C@@H]5C2)OCO4)CCN1C [Cepharanthine]
inactive: P. vulgatus RND KO 0.999 | P. vulgatus WT 0.973 | [1] 1.02 | [2] 0.998

O=C1[C@H](CC[C@H](O)c2ccc(F)cc2)[C@@H](c2ccc(O)cc2)N1c1ccc(F)cc1 [Ezetimibe]
inactive: P. vulgatus RND KO 0.901 | P. vulgatus WT 0.918 | [1] 1 | [2] 0.828

CCCCCCCCCCCCCCCCCCCCCC(=O)Nc1ccn([C@@H]2O[C@H](CO)[C@@H](O)[C@@H]2O)c(=O)n1 [Enocitabine]
inactive: P. vulgatus RND KO 1.01 | P. vulgatus WT 1.04 | [1] 1.01 | [2] 1

NC(=O)[C@@H]1CCCN1C(=O)[C@H](Cc1c[nH]cn1)NC(=O)[C@@H]1CCC(=O)N1 [Thyrotropin-Releasing Hormone]
inactive: P. vulgatus RND KO 1.05 | P. vulgatus WT 1.04 | [1] 0.996 | [2] 1.01

C/C(=C(\CCOC(=O)c1ccccc1)SS/C(CCOC(=O)c1ccccc1)=C(/C)N(C=O)Cc1cnc(C)nc1N)N(C=O)Cc1cnc(C)nc1N [Bisbentiamine]
inactive: P. vulgatus RND KO 1.02 | P. vulgatus WT 1.07 | [1] 1.01 | [2] 0.999

CC(=O)Nc1cccc(O)c1 [Metacetamol]
inactive: P. vulgatus RND KO 1 | P. vulgatus WT 1.01 | [1] 1 | [2] 0.987

CN[C@@H]1CCc2[nH]c3ccc(C(N)=O)cc3c2C1 [Frovatriptan succinate]
inactive: P. vulgatus RND KO 1.02 | P. vulgatus WT 1.02 | [1] 1 | [2] 1

N=c1ccn2c(n1)O[C@H]1[C@H](O)[C@@H](CO)O[C@H]12 [Ancitabine hydrochloride]
inactive: P. vulgatus RND KO 0.971 | P. vulgatus WT 0.978 | [1] 1.01 | [2] 0.991

COc1cc2/c(=N/c3ccc(Br)cc3F)nc[nH]c2cc1OCC1CCN(C)CC1 [Vandetanib]
inactive: P. vulgatus RND KO 1.1 | P. vulgatus WT 1.08 | [1] 1.02 | [2] 1.01

CNC(=O)OCc1cccc(COC(=O)NC)n1 [Pyricarbate]
inactive: P. vulgatus RND KO 1.03 | P. vulgatus WT 1.08 | [1] 1.01 | [2] 0.999

N#C/C(=C1/SCC(c2ccccc2Cl)S1)n1ccnc1 (stereo not given) [Lanoconazole]
inactive: P. vulgatus RND KO 1.04 | P. vulgatus WT 1.08 | [1] 1 | [2] 0.834

CCCSc1nc(N[C@@H]2C[C@H]2c2ccc(F)c(F)c2)c2nnn([C@@H]3C[C@H](OCCO)[C@@H](O)[C@H]3O)c2n1 [Ticagrelor]
inactive: P. vulgatus RND KO 0.786 | P. vulgatus WT 0.544 | [1] 1.03 | [2] 0.899

CC(C)(C)CC(C)(C)c1ccc(O)c(Cc2ccc(Cl)cc2Cl)c1 [Clofoctol]
inactive: P. vulgatus RND KO 0.619 | P. vulgatus WT 0.581 | [1] 0.995 | [2] 1.02

CN1CC(=O)N2[C@H](c3ccc4c(c3)OCO4)c3[nH]c4ccccc4c3C[C@@H]2C1=O [Tadalafil]
inactive: P. vulgatus RND KO 0.919 | P. vulgatus WT 0.845 | [1] 0.996 | [2] 0.981

CN(C)C(=O)COC(=O)Cc1ccc(OC(=O)c2ccc(NC(=N)N)cc2)cc1 [Camostat mesylate]
inactive: P. vulgatus RND KO 1.02 | P. vulgatus WT 1.03 | [1] 0.997 | [2] 1

C[C@@H]1CCO[C@H]2Cn3cc(C(=O)NCc4ccc(F)cc4F)c(=O)c(O)c3C(=O)N12 [Dolutegravir]
inactive: [1] 1 | [2] 0.907
active: P. vulgatus RND KO 0.0521 | P. vulgatus WT 0.049

O=C(NC1CCN(CCCCC2(C(=O)NCC(F)(F)F)c3ccccc3-c3ccccc32)CC1)c1ccccc1-c1ccc(C(F)(F)F)cc1 [Lomitapide]
inactive: P. vulgatus RND KO 1.01 | P. vulgatus WT 1.05 | [1] 1.01 | [2] 1

C=C1CC[C@H](O)C/C1=C/C=C1\CCC[C@]2(C)[C@@H]([C@H](C)CCCC(C)C)CC[C@@H]12 [Cholecalciferol]
inactive: P. vulgatus RND KO 1.05 | P. vulgatus WT 1.07 | [1] 0.999 | [2] 0.982

C[N+](C)(C)C[C@H](O)CC(=O)[O-] [Levocarnitine]
inactive: P. vulgatus RND KO 0.998 | P. vulgatus WT 1.04 | [1] 0.998 | [2] 1

CCCN1CCCC[C@H]1C(=O)Nc1c(C)cccc1C [Ropivacaine hydrochloride]
inactive: P. vulgatus RND KO 1.02 | P. vulgatus WT 1.03 | [1] 0.997 | [2] 1

O=C(O)CSCC(=O)NC1CCSC1=O (stereo not given) [Erdosteine]
inactive: P. vulgatus RND KO 1.02 | P. vulgatus WT 1.04 | [1] 1 | [2] 0.999

Brc1c(NC2=NCCN2)ccc2nccnc12 [Brimonidine L-tartrate]
inactive: P. vulgatus RND KO 0.994 | P. vulgatus WT 1.02 | [1] 0.999 | [2] 1.01

CN(C)c1ccc2nc3ccc(=[N+](C)C)cc-3sc2c1 [Methylene blue]
inactive: P. vulgatus RND KO 1 | P. vulgatus WT 1.02 | [1] 0.98 | [2] 0.862

Cc1ccc(S(=O)(=O)NCl)cc1 [Chloramine-T hydrate]
inactive: P. vulgatus RND KO 1 | P. vulgatus WT 0.997 | [1] 0.996 | [2] 1

O=C(O)Cc1csc(-c2ccc(Cl)cc2)n1 [Fenclozic acid]
inactive: P. vulgatus RND KO 1.01 | P. vulgatus WT 1.03 | [1] 1.01 | [2] 0.98
